Source: PubChem BioAssay (The Scripps Research Institute Molecular Screening Center)
A selection: hits, their analogues and other compounds. The true share with any hit is near 1.3%.
PKA-R1A activ = PKA-R1A complex activation; P00514+P68181; PKA-R1A dissociation, Cy5-IP20 fluorescence polarization; scaled: DMSO 0%, 113 µM cGMP 100%; activation, % at 11.4 µM; hit rate 0.083% among 340,000; AID 504707;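 active = percent activation above the mean of all tested compounds plus 3 SD, cut at about 19% in these data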;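 note: higher means more PKAc released from R1A so a rise in polarization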
Rin1 Abl inh = inhibitors of human Rin1-Abl protein interaction; P00519+Q13671; TR-FRET Rin1/Abl binding, biochemical; inhibition, % at 7.35 µM; hit rate 0.4% among 360,000; AID 588664; in the data active = inhibition above about 5%, passing the limit was not always enough
IDE inh = cellular human IDE inhibition; P14735; HEK cells, FAbetaB cleavage, fluorescence polarization; inhibition, % at 5.59 µM; hit rate 0.41% among 320,000; AID 434962;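 active = percent inhibition above the average of all tested compounds plus 3 SD, set per screening campaign, cut at about 16% in these data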;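 note: IDE supplied by intact live HEK cells; FP after avidin binding of uncleaved biotin substrate so inhibition keeps polarization high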
IDE act = boosts human insulin-degrading enzyme activity in HEK cells | P14735 | FAbeta-B cleavage, fluorescence polarization; 0% vehicle, 100% cell-free pure enzyme wells | activation, % at 5.96 µM | hit rate 0.073% among 340,000 | AID 493087;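 active = activation above the mean of all tested compounds plus 3 SD, set per screening campaign, cut at about 17% in these data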
PKA-R2B activ = activators of human PKA-R2B complex; P22694+P31323; PKA-R2B holoenzyme dissociation, Cy5-IP20 fluorescence polarization; R2B truncated from residue 108, S112A mutant; 0% DMSO only, 100% 113 µM cGMP; activation, % at 11.4 µM; hit rate 0.079% among 340,000;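 active = activation above a cutoff set at the mean over all compounds plus 3 SD, cut at about 18% in these data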;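 note: higher means more holoenzyme dissociation and a rise in polarization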
Target sequence (P31323 whole entry, looked up, other chains not shown, the tested form may be a part): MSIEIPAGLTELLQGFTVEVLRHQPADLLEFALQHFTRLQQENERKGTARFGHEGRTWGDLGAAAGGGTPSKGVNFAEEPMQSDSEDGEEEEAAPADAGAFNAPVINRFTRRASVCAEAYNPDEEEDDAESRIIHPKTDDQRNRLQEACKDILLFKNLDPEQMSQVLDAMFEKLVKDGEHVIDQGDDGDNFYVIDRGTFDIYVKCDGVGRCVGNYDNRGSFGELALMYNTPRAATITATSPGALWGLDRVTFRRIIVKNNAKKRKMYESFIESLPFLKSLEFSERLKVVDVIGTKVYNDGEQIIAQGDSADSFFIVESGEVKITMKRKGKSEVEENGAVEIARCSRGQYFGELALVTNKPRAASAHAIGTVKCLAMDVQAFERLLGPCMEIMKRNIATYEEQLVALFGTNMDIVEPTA
eLon inh = E. coli protease La inhibition | inhibition, % at 7.94 µM | hit rate 0.42% among 360,000 | P0A9M0 | AID 602123 | purified E. coli Lon protease, fluorescence polarization; in the data active = inhibition above about 13%, passing the limit was not always enough
IDE cell inh cf = cellular human IDE inhibition, confirmation; inhibition, % at 5.59 µM; HEK cells, FAbetaB cleavage, fluorescence polarization; hit rate 51% among 1,200; AID 435028; shares compounds with IDE inh;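 active = mean inhibition across triplicate wells above the cutoff set by the earlier primary insulin-degrading enzyme screen, cut at about 16% in these data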
HEK cytotox = HEK cell cytotoxicity, counter-screen for IDE inhibitors; inhibition, % at 5.59 µM; hit rate 28% among 1,200; shares compounds with IDE inh; HEK293 cytotoxicity, ATP luminescence; in the data active = inhibition above about 22%
Each line names hits and unclear results; the compound was inactive in the other large screens (follow-up assays come after a bar, where shown).

COc1ccccc1C(=O)NCC(=O)OCC(=O)c1ccc2c(c1)-c1ccccc1C2	IDE inh 21.7 | IDE cell inh cf inactive | HEK cytotox inactive
CCc1ccc(Nc2n[n+](-c3ccccc3)c(-c3ccc(N(CC)CC)cc3)s2)cc1	IDE inh 19.4 | IDE cell inh cf 22.6 | HEK cytotox 57.8
N#C/C(=C/c1ccc(O)c(O)c1)C(=O)NCc1ccc(Cl)cc1	IDE inh 24.2 | IDE cell inh cf 33.2 | HEK cytotox inactive
CCOC(=O)C1CCN(C(=O)COC(=O)c2ccc3[nH]c4c(c3c2)CCCC4)CC1	none
COc1ccc(/C=c2\s/c(=C/C(=O)c3ccc(C)cc3)[nH]c2=O)cc1OC	IDE inh 79 | IDE cell inh cf 78 | HEK cytotox inactive
Cc1onc(-c2ccccc2)c1C(=O)OCC(=O)Nc1ccc2c(c1)OCO2	none
CC(=O)NC(c1ccco1)c1cc(Cl)c2ccccc2c1O (stereo unspecified)	IDE inh 36 | IDE cell inh cf inactive | HEK cytotox inactive
O=C1C=CC(=O)C(C2=C3C(=O)N(CCc4ccccc4)CC(=O)N3CCC2)=C1	IDE inh 40.1 (no result: PKA-R1A activ, Rin1 Abl inh, IDE act, PKA-R2B activ, eLon inh) | IDE cell inh cf inactive | HEK cytotox 123.8
CCN(CC)C(=O)c1cccc(-c2csc(C(O)c3ccc(OC)cc3)n2)c1 (stereo unspecified)	none (no result: PKA-R1A activ, IDE inh, IDE act, PKA-R2B activ)
CN(C)CCN(C(=O)c1ccc2ccccc2c1)c1nc2c(F)cccc2s1	none
O=C(O)CCC1(CCC(=O)O)c2ccccc2-c2ccccc21	none
c1ccc(CN2CCN(c3ncnc4c3[nH]c3ccccc34)CC2)cc1	IDE inh 33.1 | IDE cell inh cf 17.9 | HEK cytotox 57.9
CCOC(=O)Cc1csc(SCn2nnc3ccccc3c2=O)n1	none
CCc1[nH]c(=O)[nH]c1C(C)S(=O)(=O)c1ccc(C)cc1 (stereo unspecified)	none
CCC(C)[C@H](NC(=O)N1CC(=O)Nc2ccccc21)C(=O)Nc1nccs1 (stereo partly specified)	none
CC1=CC(C)(C)Nc2ccc(OC(=O)CN3C(=O)c4ccccc4C3=O)cc21	IDE inh 19 | IDE cell inh cf 41 | HEK cytotox 123
Cc1cc(C(=O)OCC(=O)N2C(C)CCCC2C)c(C)o1 (stereo unspecified)	none
Cc1cc(=O)n(CC(=O)NC2CC2)c2c1c(C)nn2-c1ccccc1	none
Cc1[nH]n(-c2ccccc2)c(=S)c1C=Nc1cccc([N+](=O)[O-])c1	IDE inh 25.4 | IDE cell inh cf inactive | HEK cytotox inactive
CCC(=O)NC(c1ccco1)c1cc(Cl)c2ccccc2c1O (stereo unspecified)	IDE inh 16 | IDE cell inh cf inactive | HEK cytotox inactive
COc1ccccc1N1CCN(S(=O)(=O)CCNC(=O)C2CC(=O)N(c3ccccc3)C2)CC1 (stereo unspecified)	none
CS(=O)(=O)c1ccc(N)c(SSc2cc(S(C)(=O)=O)ccc2N)c1	IDE inh 30.4 | IDE cell inh cf 26.7 | HEK cytotox inactive
COc1cc(NC(=O)c2cccs2)c(C(=O)OCC(=O)c2cc(C)n(-c3ccc(F)cc3)c2C)cc1OC	none
COc1ccc(C2C(C(=O)c3cccs3)=C(O)C(=O)N2c2cccc(C)n2)cc1 (stereo unspecified)	none
N#C/C(=C\c1ccc(N2CCOCC2)o1)c1nc2ccccc2[nH]1	IDE inh 20.0 | IDE cell inh cf 25.9 | HEK cytotox 29.2
O=C(COc1cccc(Cl)c1)Nc1nc(-c2ccc(S(=O)(=O)N3CCOCC3)cc2)cs1	none (no result: IDE inh)
COCCN1C(=O)/C(=C/c2ccc(N3CCCC3)cc2)SC1=S	IDE inh 26.2 | IDE cell inh cf 77.3 | HEK cytotox inactive
COc1cc(NC(=O)C2CCN(S(=O)(=O)c3ccc4c(c3)CC(C)N4C(C)=O)CC2)cc(OC)c1OC (stereo unspecified)	none
Nc1ccc(C(=O)N/N=C/c2sc(N3CCOCC3)nc2-c2ccccc2)cc1	none
Cn1ncc2c(Nc3ccc4ccccc4c3)ncnc21	IDE inh 32.1 | IDE cell inh cf inactive | HEK cytotox inactive
CCN1C(=O)/C(=C/C=C2/CCCN2C)OC1=S	IDE inh 19.1 | IDE cell inh cf 26.5 | HEK cytotox inactive
Cc1ccc(C2=NN=C(NC(=O)CSc3nncn3C)SC2)cc1	IDE inh 23.7 | IDE cell inh cf inactive | HEK cytotox inactive
Clc1cccc(-c2cc3nc(NCCOc4ccccc4)ccn3n2)c1	none (no result: PKA-R1A activ, IDE inh, IDE act, PKA-R2B activ)
CCCCN1C=C(C(=O)c2ccccc2)C(=O)CC1	none (no result: IDE inh)
O=C(NCc1ccco1)C(NS(=O)(=O)c1cccc2nsnc12)c1ccccc1 (stereo unspecified)	none
CC(C)(C)[C@H]1C=C(C(=O)Nc2ccccc2)O[C@@H](OCCCCO)C1	none
C[C@@H]1CC=C[C@H]2[C@H]1C(=O)N(Cc1ccccc1)[C@H]2c1ccc(Br)cc1F	none
CC(C)(C)C(=O)/C=c1\[nH]c(=O)/c(=C\c2ccc(F)cc2)s1	none
CCOC(=O)C(=O)Nc1nnc(Cc2ccc(OC)c(OC)c2)s1	none
CCC[C@H]1CN(Cc2ccccc2)C(=O)[C@@H]1CC(=O)NC	none (no result: IDE inh, IDE act)
Cc1ccc2[nH]c3c(N4CCN(Cc5ccccc5)CC4)ncnc3c2c1	IDE inh 35.6 | IDE cell inh cf 17.5 | HEK cytotox 40.5
COc1ccccc1/C=C/C1NC(=O)NC(C)=C1C(=O)OC(C)C (stereo unspecified)	none
Cc1cccc(OCCC(=O)NNC(=O)Cn2nc(C)cc2C)c1	none
CCOc1ccc(NC(=O)CSc2nc3cccnc3n2CCOC)cc1	none
CC(=O)N1c2ccc(S(=O)(=O)N3CCC(C(=O)N4CCN(c5ccc(Cl)cc5)CC4)CC3)cc2CC1C (stereo unspecified)	IDE inh 19.6 | IDE cell inh cf inactive | HEK cytotox 37.8
CCc1ccccc1NC(=O)c1ccccc1N1C(=O)C2C3C=CC(C3)C2C1=O (stereo unspecified)	none
COC(=O)C1=C(C)N(c2ccc(C)cc2)/C(=C/c2cccs2)C1=O	none
CC(=O)c1sc2nc(-c3cccs3)ccc2c1N	none
CC(=O)c1cccc(-c2ccnc3c2CC(C(=O)N2CCN(C)CC2)O3)c1 (stereo unspecified)	none (no result: PKA-R1A activ, IDE inh, IDE act, PKA-R2B activ)
O=C(O)Cc1sc(N/N=C\c2ccncc2)nc1-c1ccccc1	IDE inh 40 | IDE cell inh cf 32 | HEK cytotox inactive
Cc1ccc2c(c1)[nH]c1c(N3CCN(Cc4ccccc4)CC3)ncnc12	none
OCc1c[nH]c2ccccc12	none
C(=N\Nc1nc(-c2ccccc2)cs1)/c1ccncc1	none
O=C(Nc1ccc2oc(-c3ccccc3)nc2c1)c1ccc2c(c1)OCCO2	IDE inh 19 | IDE cell inh cf inactive | HEK cytotox 23
O=C(NCc1ccncc1)c1c(F)c(F)c(F)c(F)c1F	none
